Molecules are shown by their SMILES. Calls of active or inactive are those of the source.

A short description of one assay: FRG1 promoter luciferase signal modulators, primary screen, FRG1 inhibition for FSHD, cell-based, C2C12 myotubes, firefly/Renilla luciferase, luminescence (AID 1084). As to conditions: higher = more signal, called active from +8 up or from −8 down.
Turning to `O=c1cccc(-c2ccccc2C(F)(F)F)o1`, the z-score was 0.364 (inactive).

`COC(=O)[C@@]1(Cc2ccc(OC)cc2)[C@H]2c3cc(C(=O)N4CCCC4)n(CCc4ccc(OC)c(Br)c4)c3C[C@H]2CN1C(=O)c1ccccc1`: the z-score was 1.25 (inactive).

As to `COc1ccc(CCNC(=O)[C@@H]2c3ccccc3C(=O)N(CC34CC5CC(CC(C5)C3)C4)[C@H]2c2ccc(CO)cc2)cc1`, the z-score is -1.89 (inactive).

In the case of `CCCCC(=C=CC[C@@H](O)c1cccc(OCCO)c1)CCO`, the z-score was -0.225 (inactive).

With `COC(=O)C1(CC(C)C)C=C2C(=C(C(C)C)C(=O)C2C)CN1` (centres undefined), the z-score is 1.65 (inactive).

On to `COCCOC(=O)N1C(=O)[C@@]2(c3cc(C#CCC(C(=O)OC)C(=O)OC)ccc31)[C@H](C(=O)N1CCCCCCC1)[C@H]1C(=O)O[C@H](c3ccccc3)[C@H](c3ccccc3)N1[C@@H]2c1ccccc1OCCO`, for which the z-score is 0.158 (inactive).

With `C=CCNC(=O)[C@H]1[C@@H]2C(=O)O[C@@H](c3ccccc3)[C@@H](c3ccccc3)N2[C@@H](c2ccc(O)cc2)[C@]12C(=O)Nc1ccc(C#CC3=CCCCC3)cc12`, the z-score is -0.195 (inactive).

For `C=CCC(OC(C)=O)[C@@H]1[C@@H](N(Cc2ccc(-c3cccc(C(F)(F)F)c3)o2)C(=O)c2cccc3ccccc23)c2cc(OCCCO)ccc2N1C(=O)c1ccc2ccccc2n1` (some centres undefined), the z-score is -0.147 (inactive).

As to `CCC[C@@H]1[C@@H](Sc2ccccc2)[C@@H](C(=O)O)[C@H](c2ccc(C)cc2)N1S(=O)(=O)c1ccc(C)cc1`, the z-score was -4.1 (inactive).

Another assay is described as follows: binders of probe aFST on microarray, primary screen, stem cell growth factor project, biochemical, small-molecule microarray, fluorescence 635/667 (AID 1086).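 Note: score merges 667 nm fluorescence with signal-to-noise of each printed compound spot.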 As to conditions: higher = more signal.
The compound `CC(=O)c1ccc(C(O)C2C=CC3C(=O)NC(=O)C3N2Nc2ccc(Cl)cc2Cl)cc1` (centres undefined) showed a composite z-score of 0.462.

Consider `C=CCC(OC(C)=O)[C@@H]1[C@@H](N(Cc2cccc3ccccc23)C(=O)c2ccc(C)cc2)c2cc(OCCCO)ccc2N1C(=O)c1ccc2ccccc2n1` (some centres undefined), for which the composite z-score was found to be 0.223.

`COC(=O)[C@@H]1N=C(c2ccc(OCCCO)cc2)O[C@@H]1c1ccccc1CN=[N+]=[N-]` came in with a composite z-score of 0.646.

`COc1ccc([Si](C)(C)[C@@H]2[C@@H](CCO)O[C@]3(C(=O)N(Cc4ccccc4)c4ccc(N5C(=O)c6ccccc6Oc6ccccc65)cc43)[C@H]2C)cc1`: the composite z-score is -0.089.

In turn, `COC(=O)[C@@]1(Cc2ccc(F)cc2)[C@H]2c3cc(C(=O)N(C)C)n(CCO)c3C[C@H]2CN1C(=O)c1ccccc1` returned a composite z-score of 0.433.

`CC(C)(C)N1CC=CC23O[C@@H]4/C=C\CCCOC(=O)C4[C@H]2C(=O)N(CCCCCCO)[C@@H]3C1=O` (some centres undefined) came in with a composite z-score of -0.392.

The compound `C=C(CCCC)C(=O)CC[C@H](OC(C)=O)c1ccccc1OCCO` returned a composite z-score of 0.167.

On to `COCCOC(=O)N1C(=O)[C@@]2(c3cc(C#CCC(C(=O)OC)C(=O)OC)ccc31)[C@H](C(=O)N1CCc3cc(OC)c(OC)cc3C1)[C@H]1C(=O)O[C@H](c3ccccc3)[C@H](c3ccccc3)N1[C@@H]2c1ccc(O)cc1`, for which the composite z-score turned out to be 0.346.

Take `O=C(NCCO)C1=C[C@H](Oc2ccccc2I)[C@@H](O)[C@H](NCc2ccc(F)cc2)C1`: the composite z-score is -0.459.

With `C=CCC(OC(C)=O)[C@@H]1[C@@H](N(Cc2cccc3ccccc23)C(=O)c2ccc(-c3ccccc3)cc2)c2cc(OCCCO)ccc2N1C(=O)c1ccc2ccccc2n1` (some centres undefined), the composite z-score was 0.386.

In turn, `COc1ccc([Si](C)(C)[C@H]2[C@H](CCO)O[C@@]3(C(=O)N(Cc4ccccc4)c4ccc(N(C=O)c5ccccc5)cc43)[C@@H]2C)cc1` showed a composite z-score of 0.643.

For `CCCC[C@H]1OB(O)C[C@H]2C1=C(C)C[C@H]1C(=O)C=CC(=O)[C@H]12`, the composite z-score came to 0.189.

Consider `[N-]=[N+]=NCc1ccccc1[C@@H]1OC(c2ccc(OCCCO)cc2)=N[C@]1(Cc1ccccc1)C(=O)NCc1ccccc1`, for which the composite z-score came to 0.846.

`COc1ccccc1CN1C(=O)c2ccccc2[C@](Cc2ccccc2I)(C(=O)NCCCN(C)C)[C@@H]1c1ccc(CO)cc1` had a composite z-score of -0.0929.

In turn, `CCCCCCc1nc(-c2ccc(OC)nc2)cc2c1[Si](C(C)C)(C(C)C)OC2` registered a composite z-score of -0.193.

The compound `CC(=O)n1cc(C(O)C2C=CC3C(=O)N(c4ccccc4)C(=O)C3N2Nc2ccccc2F)c2ccccc21` (centres undefined) registered a composite z-score of -0.346.

`COc1ccc(NN2C(C(O)c3cc(C(F)(F)F)cc(C(F)(F)F)c3)C=CC3C(=O)N(C4CCCCC4)C(=O)C32)cc1` (centres undefined): the composite z-score was determined as 1.36.

Compound `CC1CC/C=C\[C@H]2OC34C=CCN(c5ccc(Cl)cc5)C(=O)[C@H]3N(CCCO)C(=O)[C@]4(C)C2C(=O)O1` (some centres undefined) registered a composite z-score of -0.558.

The compound `O=C1NC(=O)C2C1C=CC(C(O)c1cccc(O)c1)N2Nc1ccc(Cl)cc1Cl` (centres undefined) returned a composite z-score of 0.259.

The compound `CCc1cccc(NC(=O)O[C@H]2[C@H](OC(=O)Nc3ccc4c(c3)OCO4)[C@H](OC(=O)Nc3ccc4c(c3)OCO4)[C@@H](OC)O[C@@H]2CO)c1` returned a composite z-score of 0.318.

In turn, `C[N+](C)(C)CCCCCCNC(=O)[C@@H]1C[C@@H]2C(=O)N[C@@H](Cc3ccccc3)C(=O)N2[C@@H]1c1ccc(O)cc1` displayed a composite z-score of 0.957.

As to `CCN(CC)c1ccc(N2CC=CC34O[C@@H]5C=CCOC(=O)[C@@H]5[C@H]3C(=O)N(CCCO)[C@@H]4C2=O)cc1` (some centres undefined), the composite z-score is -0.504.

The compound `COCCCNC(=O)[C@@]1(Sc2ccc(C)cc2)CC(=O)N(C2CCCCC2)[C@@H]1c1ccc(CO)cc1I` displayed a composite z-score of 0.505.

`COCCOC(=O)N1C(=O)[C@@]2(c3cc(C#CC4(O)CCCCCC4)ccc31)[C@H](c1ccc(OCCO)cc1)N1[C@H](c3ccccc3)[C@H](c3ccccc3)OC(=O)[C@H]1[C@@H]2C(=O)N1CCCCCCC1` came in with a composite z-score of 2.41.

The compound `C=CC[C@@]12N=C(c3ccc(OCCCO)cc3)O[C@@H]1c1ccccc1N(Cc1ccccc1)C2=O` yielded a composite z-score of 2.19.

For the compound `C=C(CCCC)/C(=C/C[C@H](OC(C)=O)c1cccc(OCCO)c1)c1cc(C(=O)OC)ccc1OC`, the composite z-score was -0.221.

The compound `O=c1cccc(-c2ccccc2C(F)(F)F)o1` came in with a composite z-score of 0.862.

Compound `COC(=O)[C@@]1(Cc2ccc(OC)cc2)[C@H]2c3cc(C(=O)N4CCCC4)n(CCc4ccc(OC)c(Br)c4)c3C[C@H]2CN1C(=O)c1ccccc1` had a composite z-score of 0.546.

In the case of `COc1ccc(CCNC(=O)[C@@H]2c3ccccc3C(=O)N(CC34CC5CC(CC(C5)C3)C4)[C@H]2c2ccc(CO)cc2)cc1`, the composite z-score is -0.0095.

Turning to `CCCCC(=C=CC[C@@H](O)c1cccc(OCCO)c1)CCO`, the composite z-score came out at 0.0204.

`COC(=O)C1(CC(C)C)C=C2C(=C(C(C)C)C(=O)C2C)CN1` (centres undefined) yielded a composite z-score of 0.315.

The compound `COCCOC(=O)N1C(=O)[C@@]2(c3cc(C#CCC(C(=O)OC)C(=O)OC)ccc31)[C@H](C(=O)N1CCCCCCC1)[C@H]1C(=O)O[C@H](c3ccccc3)[C@H](c3ccccc3)N1[C@@H]2c1ccccc1OCCO` displayed a composite z-score of 3.34.

In turn, `C=CCNC(=O)[C@H]1[C@@H]2C(=O)O[C@@H](c3ccccc3)[C@@H](c3ccccc3)N2[C@@H](c2ccc(O)cc2)[C@]12C(=O)Nc1ccc(C#CC3=CCCCC3)cc12` had a composite z-score of -0.166.

Take `C=CCC(OC(C)=O)[C@@H]1[C@@H](N(Cc2ccc(-c3cccc(C(F)(F)F)c3)o2)C(=O)c2cccc3ccccc23)c2cc(OCCCO)ccc2N1C(=O)c1ccc2ccccc2n1` (some centres undefined): the composite z-score is -0.111.

In turn, `CCC[C@@H]1[C@@H](Sc2ccccc2)[C@@H](C(=O)O)[C@H](c2ccc(C)cc2)N1S(=O)(=O)c1ccc(C)cc1` came in with a composite z-score of 1.11.
